The source of these data is PubChem BioAssay (Tox21).

Each structure is given as a SMILES string. Unmarked numbers belong to inactive results. Records with an inconclusive call do not appear. Active and inactive are the calls of the source. Unless noted, calls come from the whole dose curve; as a rule, active = well fitted curve in the direction sought with a large enough effect in the repeat runs; inconclusive = weak or mixed curves; inactive = no such curve, though single readings can be large; an effect the other way counts as inactive or inconclusive.

The nature of assay [1]: qHTS assay to identify small molecule agonists of the estrogen receptor alpha (ER-alpha) signaling pathway in the presence of an antagonist - cell viability counter screen (AID 1259386).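 Note: series mostly up to about 92 µM; cells exposed to compounds for 22 h at 37 °C before the viability read; nearly all actives have a fitted effect of over 30% in size.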 The method in brief: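 ICI-182,780 at 10.0nM final accompanies the compound titration (15 concentrations, 22hr, 37C) on VM7Luc4E2 cells. The CellTiter-Fluor fluorescence readout runs in the same wells as the luciferase assay.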
Background: Quantitative high-throughput screening tests each substance at several concentrations.

Assay [2] addresses Progesterone receptor (Homo sapiens) (UniProt P06401). In words: qHTS assay to identify small molecule agonists of the progesterone receptor (PR) signaling pathway (AID 1346784; calls by dose curve; note: nearly all actives have a fitted effect of over 30% in size; note: potency is the fitted concentration of half-maximal effect). Summed up: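 Agonist mode, quantitative HTS format in a HEK 293T line expressing a UAS-controlled beta-lactamase reporter; 16 hr compound exposure at 37C in 2% charcoal-stripped FBS, then LiveBLAzer B/G FRET fluorescence.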

For assay [3] the target is unchanged. The experiment in a line: qHTS assay to identify small molecule antagonists of the progesterone receptor (PR) signaling pathway (AID 1346795; active = well fitted inhibition curve with a large enough effect in the signal ratio in the repeat runs, not every such curve was filed as active; the % refers to the signal ratio; note: potency is the fitted concentration of half-maximal effect). Summed up: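 HEK293T PR-UAS-bla reporter cells in charcoal-stripped serum (2%) received compound after a 6 hr settling period, followed by R5020 agonist at 1 nM final; 16 hr incubation preceded the FRET substrate step and fluorescence measurement.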

The nature of assay [4]: qHTS assay to identify small molecule antagonists of the TGF-beta/Smad signaling pathway - cell viability counter screen (AID 1346824). Note: nearly all actives have a fitted effect of over 50% in size. The method in brief: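 SBE-bla HEK 293T cells, incubated overnight, then compound plus 0.25 ng/mL TGF-beta1 (stock added) for 5 hr at 37 C. Viability was read in the same wells by CellTiter-Glo luminescence after 30 min at room temperature.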

The nature of assay [5]: qHTS assay to identify small molecule agonists of the TGF-beta/Smad signaling pathway (AID 1346859; active = well fitted activation curve with a large enough effect in the signal ratio in the repeat runs, not every such curve was filed as active; the % refers to the signal ratio; note: series mostly up to about 77 µM). Summed up:
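Smad-responsive beta-lactamase reporter cells (HEK 293T) received compounds from DMSO stocks after overnight attachment, were incubated 5 hr, then treated 2 hr with FRET substrate before dual-emission fluorescence measurement (405 nm excitation).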

The target in assay [6] is Thyrotropin-releasing hormone receptor (Homo sapiens) (UniProt P34981). The experiment in a line: qHTS assay to identify small molecule antagonists of the thyrotropin-releasing hormone receptor (TRHR) signaling pathway (AID 1346877; active = well fitted inhibition curve with a large enough effect in the repeat runs, not every such curve was filed as active; note: series mostly up to about 51 µM). The method in brief: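 Screening used HEK293 cells engineered with TRHR, with a brief 5 min room-temperature compound exposure preceding addition of TRH to 1 nM. The read-out was kinetic calcium-dye fluorescence, concentration-response from 15 doses in triplicate.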

Assay [7] has the same target. In words: qHTS assay to identify small molecule agonists of the thyrotropin-releasing hormone receptor (TRHR) signaling pathway (AID 1346891; calls by dose curve;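 note: HEK293 cells expressing TRHR with calcium dye readout; series mostly up to about 58 µM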). Summed up:
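Agonist-mode calcium mobilisation screen: TRHR-transfected HEK293 cells cultured overnight (18 h), dye-loaded for 2 h at 37 °C, exposed to compounds, and monitored by fluorescence for 3 min.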

Assay [8] can be described thus: Caspase-3/7 induction in HepG2 cells by small molecules, qHTS assay (AID 1346978). Note: nearly all actives have a fitted effect of over 15% in size. Summed up: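 Wild-type HepG2 cells, 2,000/well, settled 5 hr at 37 C and 5% CO2, then compound-treated for 17 hr; caspase-3/7 activity read by luminescent Caspase-Glo 3/7 after 30 min at room temperature.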
Assay [9] can be described thus: Caspase-3/7 induction in CHO-K1 cells by small molecules, qHTS assay (AID 1346980). Note: nearly all actives have a fitted effect of over 15% in size. Summed up: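 Wild-type CHO-K1 cells exposed to compounds for 17hr at 37 C, 5% CO2. Caspase-3/7 activity then measured by Caspase-Glo 3/7 luminescence after 30min at room temperature.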
A short description of assay [10]: Caspase-3/7 induction in HepG2 cells by small molecules, qHTS cell viability counter screen (AID 1346981). Note: series mostly up to about 92 µM; nearly all actives have a fitted effect of over 30% in size. The method in brief:
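Multiplexed with the caspase-3/7 assay: HepG2 cells, 16 hr compound treatment, CellTiter-Fluor viability detection by fluorescence.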

In assay [11] the target is Nuclear receptor subfamily 1 group I member 2 (Homo sapiens) (UniProt O75469). In words: Human pregnane X receptor (PXR) small molecule agonists, qHTS assay (AID 1346982). Note: nearly all actives have a fitted effect of over 35% in size. Note: potency is the fitted concentration of half-maximal effect. The method in brief:
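We seeded PXR-Luc HepG2 cells in assay medium containing 5% charcoal-stripped FBS, added compounds 5 hr later, incubated 24 hr, and read luminescence with ONE-Glo reagent.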

For assay [12], the target named is Acetylcholinesterase (Homo sapiens) (UniProt P22303). The experiment in a line: Acetylcholinesterase (AChE) small molecule antagonists: colormetric cell-based qHTS assay (AID 1347395; calls by dose curve; note: nearly all actives have a fitted effect of over 30% in size). The method in brief: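 Endogenous AChE of human neuroblastoma SH-SY5Y cells was measured with an Ellman-type DTNB/acetylthiocholine mix. Compound pretreatment lasted 30 min at 37 C; substrate reaction ran 90 min at 37 C.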

Assay [13] in a line: qHTS assay to identify small molecule antagonists of the progesterone receptor (PR) signaling pathway - cell viability counter screen (AID 1346798). Note: series mostly up to about 92 µM; nearly all actives have a fitted effect of over 50% in size. Summed up:
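Same-well multiplex: after 16 hr at 37C with compound and R5020 stimulation, HEK293T cells carrying a UAS-bla reporter received LiveBLAzer substrate (2 hr RT), then CellTiter-Glo (30 min RT) for luminescent viability.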

A short description of assay [14]: Human pregnane X receptor (PXR) small molecule agonists, qHTS cell viability counter screen (AID 1346977). Note: nearly all actives have a fitted effect of over 50% in size. Summed up: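 Measures live-cell protease fluorescence (CellTiter-Fluor) in PXR-Luc HepG2 cells treated 24hr with compounds at 37C. Cells had 5hr to attach before pin transfer of DMSO solutions.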
Assay [15] is described as follows: qHTS assay to identify small molecule agonists of the TGF-beta/Smad signaling pathway - cell viability counter screen (AID 1346829). Note: top concentration of the series differs between compounds; nearly all actives have a fitted effect of over 45% in size. The method in brief:
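Luminescence from CellTiter-Glo, read after a 30 min room-temperature incubation, gives cell viability of SBE-bla HEK 293T cells treated 5 hr with compounds at 37 C.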

Assay [16] can be described thus: qHTS assay to identify small molecule agonists of the progesterone receptor (PR) signaling pathway - cell viability counter screen (AID 1346799; calls by dose curve; note: nearly all actives have a fitted effect of over 45% in size). Summed up: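 Counter screen for cytotoxicity: compound-treated PR-UAS-bla HEK293T cells (16 hr, 37C, 5% CO2) were assayed with CellTiter-Glo, luminescence measured after 30 min at room temperature.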
A short description of assay [17]: Caspase-3/7 induction in CHO-K1 cells by small molecules, qHTS cell viability counter screen (AID 1346979). Note: nearly all actives have a fitted effect of over 35% in size. The method in brief:
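In the same wells as the caspase read, viability of compound-treated wild-type CHO-K1 cells was assessed using CellTiter-Fluor, added after 16hr at 37C and measured by fluorescence following 1hr further incubation.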

In assay [18] the target is Nuclear receptor subfamily 1 group I member 2 (Rattus norvegicus) (UniProt Q9R1A7). The experiment in a line: Rat pregnane X receptor (rPXR) activation by small molecules, qHTS assay (AID 1346983). Note: nearly all actives have a fitted effect of over 20% in size. Particulars: rPXR luciferase reporter cells, One-Glo luminescence, 24 h; stronger effect = higher value. The method in brief:
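Cell-based rPXR activation assay: rPXR cells, 2,000 per well, rested 5hr at 37 C, then exposed to compounds in DMSO for 24 hr at 37 C. Luciferase activity read by One-Glo luminescence after 30 min at room temperature.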

Assay [19] has as its target Nuclear receptor subfamily 1 group I member 2 (Homo sapiens) (UniProt O75469). The experiment in a line: CYP3A4 induction through human pregnane X receptor (PXR) by small molecules, qHTS assay (AID 1346984). Note: nearly all actives have a fitted effect of over 40% in size. Summed up: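 qHTS, concentration-response format: HepG2 DPX-2 line, PXR/CYP3A4-luc. Exposure 24 h, 37C. Substrate Luciferin-IPA 3uM final, 3 h. Detection One-Glo, 30 min RT.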

The target is the same in assay [20]. In words: Human pregnane X receptor (PXR) activation by small molecules, qHTS assay (AID 1346985). Note: nearly all actives have a fitted effect of over 40% in size. Summed up: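 DPX-2 cells (HepG2 co-transfected with a PXR response element and a CYP3A4-promoter luciferase construct) were seeded at 2,000 per well, rested 5 hr at 37C, then exposed to DMSO-dissolved compounds for 24 hr. Activation was read as luciferase luminescence.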
% is set by controls: 0 for no effect and ±100 for the full control effect.

Chain of Nuclear receptor subfamily 1 group I member 2 (Rattus norvegicus) (Q9R1A7 whole entry, looked up): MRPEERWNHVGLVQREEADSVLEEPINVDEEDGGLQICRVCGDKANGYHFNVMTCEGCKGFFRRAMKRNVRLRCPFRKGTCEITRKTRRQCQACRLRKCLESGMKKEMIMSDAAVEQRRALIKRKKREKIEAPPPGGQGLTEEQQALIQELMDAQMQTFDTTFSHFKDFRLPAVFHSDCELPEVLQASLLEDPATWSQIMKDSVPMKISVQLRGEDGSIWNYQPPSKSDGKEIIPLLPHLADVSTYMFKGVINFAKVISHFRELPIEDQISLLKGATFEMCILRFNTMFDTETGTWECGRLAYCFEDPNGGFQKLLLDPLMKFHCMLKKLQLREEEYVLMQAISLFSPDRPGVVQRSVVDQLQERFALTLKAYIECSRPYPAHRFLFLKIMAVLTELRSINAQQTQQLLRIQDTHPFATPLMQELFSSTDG
Chain of Acetylcholinesterase (Homo sapiens) (P22303 whole entry, looked up): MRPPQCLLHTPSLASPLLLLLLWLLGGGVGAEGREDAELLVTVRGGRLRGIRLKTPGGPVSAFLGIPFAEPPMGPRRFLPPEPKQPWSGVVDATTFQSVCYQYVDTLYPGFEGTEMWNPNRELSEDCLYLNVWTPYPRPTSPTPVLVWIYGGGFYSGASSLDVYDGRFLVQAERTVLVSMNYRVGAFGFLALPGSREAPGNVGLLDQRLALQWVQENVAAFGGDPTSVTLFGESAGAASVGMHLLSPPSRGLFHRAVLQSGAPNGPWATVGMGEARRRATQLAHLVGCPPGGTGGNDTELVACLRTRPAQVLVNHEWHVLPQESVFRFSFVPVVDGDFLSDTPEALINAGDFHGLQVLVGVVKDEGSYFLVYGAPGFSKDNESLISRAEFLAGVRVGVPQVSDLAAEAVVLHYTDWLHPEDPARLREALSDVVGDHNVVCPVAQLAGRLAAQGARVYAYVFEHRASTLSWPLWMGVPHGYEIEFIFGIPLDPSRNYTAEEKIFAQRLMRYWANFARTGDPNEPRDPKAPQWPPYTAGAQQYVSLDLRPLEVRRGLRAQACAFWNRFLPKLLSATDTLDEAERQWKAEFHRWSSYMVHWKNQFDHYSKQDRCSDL
Chain of Progesterone receptor (Homo sapiens) (P06401 whole entry, looked up): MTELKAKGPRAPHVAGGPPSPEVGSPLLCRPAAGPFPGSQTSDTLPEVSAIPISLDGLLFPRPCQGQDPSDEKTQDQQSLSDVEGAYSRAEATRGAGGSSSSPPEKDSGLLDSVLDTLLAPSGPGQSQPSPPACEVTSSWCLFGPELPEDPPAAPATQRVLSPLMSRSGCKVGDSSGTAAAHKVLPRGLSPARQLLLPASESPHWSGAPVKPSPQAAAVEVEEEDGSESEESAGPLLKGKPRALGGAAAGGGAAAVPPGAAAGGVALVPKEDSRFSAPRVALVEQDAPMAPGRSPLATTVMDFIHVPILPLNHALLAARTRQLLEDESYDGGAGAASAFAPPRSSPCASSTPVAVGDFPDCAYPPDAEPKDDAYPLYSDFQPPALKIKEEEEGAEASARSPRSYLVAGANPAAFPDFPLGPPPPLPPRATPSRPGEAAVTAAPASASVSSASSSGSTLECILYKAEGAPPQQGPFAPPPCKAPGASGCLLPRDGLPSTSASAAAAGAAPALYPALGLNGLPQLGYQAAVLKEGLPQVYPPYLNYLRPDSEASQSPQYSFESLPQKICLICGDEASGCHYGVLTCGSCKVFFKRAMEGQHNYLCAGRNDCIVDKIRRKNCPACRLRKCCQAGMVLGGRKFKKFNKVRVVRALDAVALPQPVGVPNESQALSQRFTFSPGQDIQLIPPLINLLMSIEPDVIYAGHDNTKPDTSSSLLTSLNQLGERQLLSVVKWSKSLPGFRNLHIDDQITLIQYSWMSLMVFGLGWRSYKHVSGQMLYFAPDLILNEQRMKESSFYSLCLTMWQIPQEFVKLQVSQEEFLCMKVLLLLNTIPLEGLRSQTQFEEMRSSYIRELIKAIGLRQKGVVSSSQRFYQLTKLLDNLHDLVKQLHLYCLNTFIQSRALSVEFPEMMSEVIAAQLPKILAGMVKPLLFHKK
Chain of Thyrotropin-releasing hormone receptor (Homo sapiens) (P34981 whole entry, looked up): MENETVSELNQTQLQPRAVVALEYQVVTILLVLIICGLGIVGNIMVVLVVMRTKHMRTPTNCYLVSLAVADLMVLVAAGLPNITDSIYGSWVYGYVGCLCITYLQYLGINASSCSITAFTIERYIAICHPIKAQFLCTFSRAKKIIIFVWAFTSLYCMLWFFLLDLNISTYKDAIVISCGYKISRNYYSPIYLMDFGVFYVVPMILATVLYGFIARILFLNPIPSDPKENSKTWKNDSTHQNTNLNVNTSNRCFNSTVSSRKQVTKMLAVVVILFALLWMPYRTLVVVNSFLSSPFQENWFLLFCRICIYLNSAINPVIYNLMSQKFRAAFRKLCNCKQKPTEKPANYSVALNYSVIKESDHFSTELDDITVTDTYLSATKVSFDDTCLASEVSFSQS
Chain of Nuclear receptor subfamily 1 group I member 2 (Homo sapiens) (O75469 whole entry, looked up): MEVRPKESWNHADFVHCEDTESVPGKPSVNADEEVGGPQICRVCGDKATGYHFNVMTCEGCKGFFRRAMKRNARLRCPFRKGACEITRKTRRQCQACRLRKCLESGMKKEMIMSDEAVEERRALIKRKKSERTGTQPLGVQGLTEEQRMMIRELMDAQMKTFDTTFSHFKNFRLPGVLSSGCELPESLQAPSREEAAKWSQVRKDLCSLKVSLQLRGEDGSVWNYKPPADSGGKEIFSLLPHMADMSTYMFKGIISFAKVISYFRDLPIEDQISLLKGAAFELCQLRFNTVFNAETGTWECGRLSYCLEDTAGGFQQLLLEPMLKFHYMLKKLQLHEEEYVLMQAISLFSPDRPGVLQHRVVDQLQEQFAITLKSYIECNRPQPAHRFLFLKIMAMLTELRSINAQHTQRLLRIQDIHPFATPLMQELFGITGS

Turning to `CCOC1Oc2ccc(OS(C)(=O)=O)cc2C1(C)C` (stereo not drawn), the Potency result in [1], in assay [2], in [6], in assay [10] and in assay [12] was “inactive” each time. For the same compound, the Potency was 30.4 µM (active) in [3] and 21.5 µM (active) in assay [11]. For the same compound, the compound was classed as inactive in assay [4], in [5], in [7], in assay [8] and in assay [9].

For `C=CCCC#N`, the Potency result in [1], in [2], in assay [3], in [13], in [6] and in assay [14] was “inactive” throughout. The Potency result in assay [10], in assay [11] and in [12] was “inactive” each time. The outcome in assay [4], in assay [5], in [7], in assay [8] and in assay [9] was inactive.

As to `CC(C)(C)NC[C@H](O)c1ccc(O)cc1Cl`, the Potency entry in assay [1], in assay [2], in assay [3], in [13], in [15] and in [6] was “inactive” in each case. Besides, the Potency entry in [10], in assay [11] and in assay [12] was “inactive” in each case. Further, the result in assay [4], in [5], in assay [7] and in [8] was inactive.

For `CCCCCCC(=O)CCCCCC/C=C/C[C@@H](O)[C@H](O)[C@@](N)(CO)C(=O)O`, the activity change, negative = cytotoxicity in assay [1] was -0.798% [at 19 µM]; in assay [13], -9.78% [at 18.9 µM]; in assay [16], -2.82% [at 19 µM]; in assay [15], 4.19% [at 15.8 µM]; in assay [14] it was 6.98% [at 19 µM]; in assay [17], 4.97% [at 19 µM]. In [10], the activity change, negative = cytotoxicity was 5.08% [at 19 µM]. Besides, the activation in assay [2] is -0.536% [at 19 µM]; in assay [5], -6.21% [at 15.8 µM]; in [7], 0.008% [at 11.8 µM]; in [11], -4.6% [at 19 µM]. For the same compound, the viability change, negative = cytotoxic in assay [4] is -3.48% [at 15.8 µM]. Besides, the activity, negative = inhibition was 7.27% [at 10.5 µM] in assay [6] and 0.986% [at 23.6 µM] in assay [12]. In addition, in assay [8], the caspase activation is 0.643% [at 19 µM]. In addition, the caspase-3/7 activation in assay [9] was 2.67% [at 19 µM]. For the same compound, the max activation in [18] was -5.78%. Also, the Potency entry in [19] and in assay [20] was “inactive” in each case.

As for `C[C@]12C=CC(=O)C=C1CC[C@@H]1[C@@H]2CC[C@@]2(C)[C@H]1CC[C@]2(C)O`, the Potency entry in assay [1], in assay [3], in [6], in assay [14], in assay [17] and in assay [10] was “inactive” in each case. The Potency entry in assay [11], in [19] and in assay [12] was “inactive” in each case. Moreover, the Potency in assay [2] is 3.35 µM (active). Also, the result in assay [4], in [5], in assay [7], in assay [8] and in assay [9] was inactive. Also, the max activation in assay [18] is -4.23%.

Consider `CC(C)[N+](C)(CCC(C(N)=O)(c1ccccc1)c1ccccc1)C(C)C`, for which the Potency entry in [1], in [2], in [13], in assay [16], in assay [15] and in assay [6] was “inactive” throughout. Moreover, the Potency result in [14], in assay [17], in assay [10], in assay [11], in assay [19] and in [20] was “inactive” in each case. Also, in [12], the Potency entry is “inactive”. The compound was called inactive in assay [4], in assay [5], in assay [7], in [8] and in assay [9]. In [18], the max activation is 0.796%.
